# From article PMC7862700, “An all-to-all approach to the identification of sequence-specific readers for epigenetic DNA modifications on cytosine”
# Key:
# Test in all cases: DAPPL (digital affinity profiling via proximity ligation, sequencing); 10 mM Tris-HCl pH 7.5, 50 mM NaCl, 1 mM DTT, 4% glycerol, room temperature, 30 min; GST-TFs on glutathione beads, 16-mer random dsDNA library, 0.1% formaldehyde crosslink after washing; high values mean tight binding
# FLI1 = target: T1, FLI1 (Homo sapiens, UniProt Q01543 1-452); details: protein: recombinant; tags: N-terminal GST; dsDNA, one strand shown
# T1 sequence: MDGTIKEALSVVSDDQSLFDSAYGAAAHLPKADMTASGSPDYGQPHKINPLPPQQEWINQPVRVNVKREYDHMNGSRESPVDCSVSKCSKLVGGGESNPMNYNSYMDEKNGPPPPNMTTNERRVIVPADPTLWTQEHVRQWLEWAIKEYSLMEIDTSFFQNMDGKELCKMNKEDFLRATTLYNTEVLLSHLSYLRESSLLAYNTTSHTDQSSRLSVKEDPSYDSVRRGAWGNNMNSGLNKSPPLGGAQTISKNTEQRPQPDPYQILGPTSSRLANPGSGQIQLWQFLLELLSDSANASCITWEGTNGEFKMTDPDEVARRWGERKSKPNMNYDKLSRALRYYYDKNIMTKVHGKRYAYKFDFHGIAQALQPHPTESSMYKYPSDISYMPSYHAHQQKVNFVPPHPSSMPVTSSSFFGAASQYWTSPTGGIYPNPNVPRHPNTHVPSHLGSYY
# Outline: (§1)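 In yeast, human transcription factors were expressed with a GST fusion, then pulled down on glutathione beads and given DNA barcodes. Pooled with a tag-only sample, they were exposed to 200 nmole of a 16-mer random double-stranded DNA library (Tris/NaCl/DTT/glycerol buffer, room temperature, 30 min), washed, crosslinked with 0.1% formaldehyde, proximity-ligated using BsaI/T4 ligase for 1 h at 37 °C, PCR-amplified and read on an Illumina NextSeq500. Each hexamer's frequency of reads for a factor, divided by the matching frequency for the tag-only sample, gives the binding signal.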
# ELK1 = target: T2, ELK1 (Homo sapiens, UniProt P19419 1-428); details: protein: recombinant; tags: N-terminal GST; dsDNA, one strand shown
# T2 sequence: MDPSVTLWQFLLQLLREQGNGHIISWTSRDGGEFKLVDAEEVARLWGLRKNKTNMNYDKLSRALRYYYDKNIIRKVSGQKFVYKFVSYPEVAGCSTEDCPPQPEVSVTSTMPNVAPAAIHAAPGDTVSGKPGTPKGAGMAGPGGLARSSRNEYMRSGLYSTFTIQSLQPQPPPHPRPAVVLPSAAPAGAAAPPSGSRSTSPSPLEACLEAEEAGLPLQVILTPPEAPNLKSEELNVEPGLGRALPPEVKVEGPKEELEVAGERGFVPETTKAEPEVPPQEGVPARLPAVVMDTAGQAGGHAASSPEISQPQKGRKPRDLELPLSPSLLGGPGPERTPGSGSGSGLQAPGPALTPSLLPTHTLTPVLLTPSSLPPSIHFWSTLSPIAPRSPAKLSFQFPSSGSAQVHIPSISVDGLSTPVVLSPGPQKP
# Outline: as §1
# GABPA = target: T3, GABPA (Homo sapiens, UniProt Q06546 1-454); details: protein: recombinant; tags: N-terminal GST; dsDNA, one strand shown
# T3 sequence: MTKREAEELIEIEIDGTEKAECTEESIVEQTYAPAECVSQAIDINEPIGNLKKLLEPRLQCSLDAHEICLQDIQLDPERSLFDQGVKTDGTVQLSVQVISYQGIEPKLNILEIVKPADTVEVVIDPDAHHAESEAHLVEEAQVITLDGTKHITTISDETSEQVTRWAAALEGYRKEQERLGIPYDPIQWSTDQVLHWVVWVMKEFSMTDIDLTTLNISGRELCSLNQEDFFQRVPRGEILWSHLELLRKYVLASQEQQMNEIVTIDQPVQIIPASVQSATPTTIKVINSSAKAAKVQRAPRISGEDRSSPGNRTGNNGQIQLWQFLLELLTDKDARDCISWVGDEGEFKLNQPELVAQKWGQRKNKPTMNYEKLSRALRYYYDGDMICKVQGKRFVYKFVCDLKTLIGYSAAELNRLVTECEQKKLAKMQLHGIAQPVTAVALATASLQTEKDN
# Outline: as §1
# ERG = target: T4, ERG (Homo sapiens, UniProt P11308 1-479); details: protein: recombinant; tags: N-terminal GST; dsDNA, one strand shown
# T4 sequence: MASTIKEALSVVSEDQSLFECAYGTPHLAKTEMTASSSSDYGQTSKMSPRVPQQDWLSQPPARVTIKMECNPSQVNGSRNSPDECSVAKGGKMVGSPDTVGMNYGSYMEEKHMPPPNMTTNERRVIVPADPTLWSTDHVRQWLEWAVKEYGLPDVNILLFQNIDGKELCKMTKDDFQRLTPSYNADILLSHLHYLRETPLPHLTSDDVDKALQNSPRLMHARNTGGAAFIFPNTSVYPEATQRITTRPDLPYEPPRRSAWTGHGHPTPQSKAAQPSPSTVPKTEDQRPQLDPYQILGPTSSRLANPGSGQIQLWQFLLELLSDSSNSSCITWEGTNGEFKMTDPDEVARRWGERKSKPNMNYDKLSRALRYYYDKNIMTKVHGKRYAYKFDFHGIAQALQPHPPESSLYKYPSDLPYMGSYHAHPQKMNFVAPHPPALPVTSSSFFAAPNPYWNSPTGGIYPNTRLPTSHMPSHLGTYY
# Outline: as §1
# ELF1 = ELF1 (Homo sapiens, UniProt P32519 1-619); details: protein: recombinant; tags: N-terminal GST; dsDNA, one strand shown
# Outline: as §1
# EHF = target: T5, EHF (Homo sapiens, UniProt Q9NZC4 1-300); details: protein: recombinant; tags: N-terminal GST; dsDNA, one strand shown
# T5 sequence: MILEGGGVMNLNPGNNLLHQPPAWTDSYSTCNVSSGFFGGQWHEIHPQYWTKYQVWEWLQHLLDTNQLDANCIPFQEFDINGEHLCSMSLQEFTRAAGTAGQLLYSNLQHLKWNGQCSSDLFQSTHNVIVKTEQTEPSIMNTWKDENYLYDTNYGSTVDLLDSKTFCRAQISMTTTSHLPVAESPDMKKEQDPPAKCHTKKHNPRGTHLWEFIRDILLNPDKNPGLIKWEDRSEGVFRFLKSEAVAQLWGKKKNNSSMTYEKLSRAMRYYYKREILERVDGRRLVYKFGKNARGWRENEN
# Outline: as §1
# SPI1 = SPI1 (Homo sapiens, UniProt P17947 1-270); details: protein: recombinant; tags: N-terminal GST; dsDNA, one strand shown
# Outline: as §1
# SPIB = SPIB (Homo sapiens, UniProt Q01892 1-262); details: protein: recombinant; tags: N-terminal GST; dsDNA, one strand shown
# Outline: as §1
# ELK3 = target: T6, ELK3 (Homo sapiens, UniProt P41970 1-407); details: protein: recombinant; tags: N-terminal GST; dsDNA, one strand shown
# T6 sequence: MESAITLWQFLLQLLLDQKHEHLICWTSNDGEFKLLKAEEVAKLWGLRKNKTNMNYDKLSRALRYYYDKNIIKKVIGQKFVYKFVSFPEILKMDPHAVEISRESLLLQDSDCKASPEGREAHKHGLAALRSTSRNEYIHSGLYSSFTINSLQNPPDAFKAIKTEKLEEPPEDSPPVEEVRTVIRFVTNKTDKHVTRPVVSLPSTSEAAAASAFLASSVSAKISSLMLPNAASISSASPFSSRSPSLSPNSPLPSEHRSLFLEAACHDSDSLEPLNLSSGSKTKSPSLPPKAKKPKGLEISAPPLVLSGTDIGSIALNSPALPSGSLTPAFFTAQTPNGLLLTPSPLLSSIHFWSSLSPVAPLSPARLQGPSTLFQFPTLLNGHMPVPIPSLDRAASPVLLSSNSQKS
# Outline: as §1
# FEV = target: T7, FEV (Homo sapiens, UniProt Q99581 1-238); details: protein: recombinant; tags: N-terminal GST; dsDNA, one strand shown
# T7 sequence: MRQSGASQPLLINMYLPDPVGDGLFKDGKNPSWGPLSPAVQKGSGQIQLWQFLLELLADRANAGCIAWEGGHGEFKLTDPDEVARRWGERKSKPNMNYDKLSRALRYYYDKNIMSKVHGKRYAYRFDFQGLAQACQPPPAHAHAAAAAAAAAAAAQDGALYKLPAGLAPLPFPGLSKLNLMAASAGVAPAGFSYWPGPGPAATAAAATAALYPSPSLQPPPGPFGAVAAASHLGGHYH
# Outline: as §1
# ETV5 = ETV5 (Homo sapiens, UniProt P41161 1-510); details: protein: recombinant; tags: N-terminal GST; dsDNA, one strand shown
# Outline: as §1
# HSF1 = HSF1 (Homo sapiens, UniProt Q00613 1-529); details: protein: recombinant; tags: N-terminal GST; chain copies: 3; dsDNA, one strand shown
# Outline: as §1
# SPIC = target: T8, SPIC (Homo sapiens, UniProt Q8N5J4 1-248); details: protein: recombinant; tags: N-terminal GST; dsDNA, one strand shown
# T8 sequence: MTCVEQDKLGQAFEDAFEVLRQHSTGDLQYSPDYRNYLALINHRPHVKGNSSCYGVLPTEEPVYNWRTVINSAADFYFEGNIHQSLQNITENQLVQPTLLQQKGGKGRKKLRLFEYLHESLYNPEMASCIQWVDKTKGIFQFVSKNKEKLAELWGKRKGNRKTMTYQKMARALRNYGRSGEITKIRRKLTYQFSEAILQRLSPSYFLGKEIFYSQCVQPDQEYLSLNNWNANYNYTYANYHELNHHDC
# Outline: as §1
# ELF4 = ELF4 (Homo sapiens, UniProt Q99607 1-663); details: protein: recombinant; tags: N-terminal GST; dsDNA, one strand shown
# Outline: as §1
# ELK4 = target: T9, ELK4 (Homo sapiens, UniProt P28324-2 1-405); details: protein: recombinant; tags: N-terminal GST; dsDNA, one strand shown
# T9 sequence: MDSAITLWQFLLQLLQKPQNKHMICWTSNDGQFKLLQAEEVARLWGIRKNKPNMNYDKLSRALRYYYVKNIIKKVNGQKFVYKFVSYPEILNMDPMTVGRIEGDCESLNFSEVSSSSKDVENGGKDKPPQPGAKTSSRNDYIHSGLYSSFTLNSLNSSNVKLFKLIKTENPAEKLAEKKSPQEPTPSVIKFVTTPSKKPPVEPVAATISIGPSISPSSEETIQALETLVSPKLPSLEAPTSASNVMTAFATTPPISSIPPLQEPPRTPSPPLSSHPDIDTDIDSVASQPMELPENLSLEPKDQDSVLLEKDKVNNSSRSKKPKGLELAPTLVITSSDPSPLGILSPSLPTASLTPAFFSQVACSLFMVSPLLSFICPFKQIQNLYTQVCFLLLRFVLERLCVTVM
# Outline: as §1
# ETV2 = target: T10, ETV2 (Homo sapiens, UniProt O00321 1-342); details: protein: recombinant; tags: N-terminal GST; dsDNA, one strand shown
# T10 sequence: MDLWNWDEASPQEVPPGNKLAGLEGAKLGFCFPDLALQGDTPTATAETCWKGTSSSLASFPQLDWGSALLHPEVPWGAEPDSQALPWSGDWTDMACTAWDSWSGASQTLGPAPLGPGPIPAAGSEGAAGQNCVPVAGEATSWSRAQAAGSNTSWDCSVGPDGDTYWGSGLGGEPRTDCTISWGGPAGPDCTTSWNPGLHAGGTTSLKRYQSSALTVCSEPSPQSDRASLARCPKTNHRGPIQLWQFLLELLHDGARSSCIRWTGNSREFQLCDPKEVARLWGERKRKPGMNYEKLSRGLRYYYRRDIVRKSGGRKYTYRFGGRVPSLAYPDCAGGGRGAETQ
# Outline: as §1
# ELF3 = target: T11, ELF3 (Homo sapiens, UniProt P78545 1-371); details: protein: recombinant; tags: N-terminal GST; dsDNA, one strand shown
# T11 sequence: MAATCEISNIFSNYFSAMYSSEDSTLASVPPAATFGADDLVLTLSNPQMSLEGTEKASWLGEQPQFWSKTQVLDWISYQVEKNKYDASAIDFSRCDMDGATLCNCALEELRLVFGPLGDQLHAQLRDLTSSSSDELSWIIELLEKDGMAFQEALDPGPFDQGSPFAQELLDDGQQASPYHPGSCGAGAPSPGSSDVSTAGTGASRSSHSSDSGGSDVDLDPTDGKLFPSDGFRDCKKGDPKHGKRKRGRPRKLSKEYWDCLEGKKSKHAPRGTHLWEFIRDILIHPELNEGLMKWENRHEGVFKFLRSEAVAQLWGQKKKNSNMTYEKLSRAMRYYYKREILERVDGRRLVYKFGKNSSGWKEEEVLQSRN
# Outline: as §1
# CRX = CRX (Homo sapiens, UniProt O43186 1-299); details: protein: recombinant; tags: N-terminal GST; dsDNA, one strand shown
# Outline: as §1
# ETV1 = ETV1 (Homo sapiens, UniProt P50549 1-477); details: protein: recombinant; tags: N-terminal GST; dsDNA, one strand shown
# Outline: as §1
# ELF4, sequence (Q99607 whole entry): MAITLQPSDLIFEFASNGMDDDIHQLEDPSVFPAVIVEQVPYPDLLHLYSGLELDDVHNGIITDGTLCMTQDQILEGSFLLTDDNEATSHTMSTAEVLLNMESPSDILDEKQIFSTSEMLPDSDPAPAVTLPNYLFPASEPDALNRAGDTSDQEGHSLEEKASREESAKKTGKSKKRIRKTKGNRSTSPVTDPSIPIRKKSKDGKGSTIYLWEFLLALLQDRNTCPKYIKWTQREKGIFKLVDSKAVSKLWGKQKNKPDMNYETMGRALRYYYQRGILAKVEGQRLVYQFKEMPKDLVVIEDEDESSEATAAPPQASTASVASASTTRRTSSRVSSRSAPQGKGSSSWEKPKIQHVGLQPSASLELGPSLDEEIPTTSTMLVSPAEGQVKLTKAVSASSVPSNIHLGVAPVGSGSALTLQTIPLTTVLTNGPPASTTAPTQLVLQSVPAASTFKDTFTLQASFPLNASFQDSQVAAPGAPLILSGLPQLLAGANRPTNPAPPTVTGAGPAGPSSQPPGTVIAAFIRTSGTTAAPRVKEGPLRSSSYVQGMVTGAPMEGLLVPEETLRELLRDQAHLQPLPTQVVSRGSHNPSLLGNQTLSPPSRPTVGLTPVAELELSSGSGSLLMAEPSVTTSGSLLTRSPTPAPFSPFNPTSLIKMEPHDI
# ELF1, sequence (P32519 whole entry): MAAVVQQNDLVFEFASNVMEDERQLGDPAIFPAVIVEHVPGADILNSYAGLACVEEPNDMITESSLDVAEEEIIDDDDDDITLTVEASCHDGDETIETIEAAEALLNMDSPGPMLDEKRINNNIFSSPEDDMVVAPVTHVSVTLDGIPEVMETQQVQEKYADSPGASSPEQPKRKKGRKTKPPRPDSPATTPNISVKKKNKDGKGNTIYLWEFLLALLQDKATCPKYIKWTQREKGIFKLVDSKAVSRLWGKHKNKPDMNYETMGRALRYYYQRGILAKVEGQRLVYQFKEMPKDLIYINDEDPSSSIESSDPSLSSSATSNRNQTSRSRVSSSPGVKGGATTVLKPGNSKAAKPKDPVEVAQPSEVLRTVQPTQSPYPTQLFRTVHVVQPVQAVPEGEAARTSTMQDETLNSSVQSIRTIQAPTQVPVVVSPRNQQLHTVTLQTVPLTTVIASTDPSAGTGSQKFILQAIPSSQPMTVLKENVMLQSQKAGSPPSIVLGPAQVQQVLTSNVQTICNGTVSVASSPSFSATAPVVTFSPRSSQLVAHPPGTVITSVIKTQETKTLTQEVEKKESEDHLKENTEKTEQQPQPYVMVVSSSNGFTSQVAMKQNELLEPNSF
# ETV1, sequence (P50549 whole entry): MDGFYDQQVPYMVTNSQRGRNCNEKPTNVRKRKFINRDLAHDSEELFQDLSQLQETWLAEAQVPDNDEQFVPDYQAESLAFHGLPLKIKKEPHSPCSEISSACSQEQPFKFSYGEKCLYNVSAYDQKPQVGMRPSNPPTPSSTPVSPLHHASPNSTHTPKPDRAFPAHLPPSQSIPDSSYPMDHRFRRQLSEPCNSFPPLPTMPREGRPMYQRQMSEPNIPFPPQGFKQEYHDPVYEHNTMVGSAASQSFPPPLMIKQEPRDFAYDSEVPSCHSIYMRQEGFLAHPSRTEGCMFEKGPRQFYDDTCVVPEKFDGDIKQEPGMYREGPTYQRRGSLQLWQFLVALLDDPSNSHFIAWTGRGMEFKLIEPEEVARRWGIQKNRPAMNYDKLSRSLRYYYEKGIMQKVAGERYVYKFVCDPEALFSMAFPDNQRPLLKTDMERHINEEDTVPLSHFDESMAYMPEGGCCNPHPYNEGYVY
# SPIB, sequence (Q01892 whole entry): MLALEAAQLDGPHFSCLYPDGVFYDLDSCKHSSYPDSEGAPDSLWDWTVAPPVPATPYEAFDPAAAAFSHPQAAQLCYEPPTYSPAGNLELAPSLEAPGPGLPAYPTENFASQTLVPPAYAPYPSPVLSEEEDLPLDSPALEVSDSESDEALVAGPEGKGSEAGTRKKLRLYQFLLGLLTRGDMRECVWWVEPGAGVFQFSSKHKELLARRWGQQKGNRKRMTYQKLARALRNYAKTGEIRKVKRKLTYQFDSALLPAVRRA
# ETV5, sequence (P41161 whole entry): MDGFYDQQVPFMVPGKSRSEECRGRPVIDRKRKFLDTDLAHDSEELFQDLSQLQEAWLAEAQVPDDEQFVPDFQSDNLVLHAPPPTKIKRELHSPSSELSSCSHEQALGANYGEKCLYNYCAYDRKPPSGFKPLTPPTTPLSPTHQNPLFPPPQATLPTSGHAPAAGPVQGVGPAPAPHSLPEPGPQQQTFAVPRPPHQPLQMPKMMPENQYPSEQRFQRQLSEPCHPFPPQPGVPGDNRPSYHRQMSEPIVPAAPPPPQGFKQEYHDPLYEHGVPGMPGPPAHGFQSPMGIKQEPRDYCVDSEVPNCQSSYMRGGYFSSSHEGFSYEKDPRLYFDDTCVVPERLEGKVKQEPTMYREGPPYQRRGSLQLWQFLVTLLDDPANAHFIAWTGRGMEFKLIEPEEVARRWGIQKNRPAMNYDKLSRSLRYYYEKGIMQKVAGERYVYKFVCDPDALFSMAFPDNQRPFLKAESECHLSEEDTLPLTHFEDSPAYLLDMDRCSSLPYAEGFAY
# HSF1, sequence (Q00613 whole entry): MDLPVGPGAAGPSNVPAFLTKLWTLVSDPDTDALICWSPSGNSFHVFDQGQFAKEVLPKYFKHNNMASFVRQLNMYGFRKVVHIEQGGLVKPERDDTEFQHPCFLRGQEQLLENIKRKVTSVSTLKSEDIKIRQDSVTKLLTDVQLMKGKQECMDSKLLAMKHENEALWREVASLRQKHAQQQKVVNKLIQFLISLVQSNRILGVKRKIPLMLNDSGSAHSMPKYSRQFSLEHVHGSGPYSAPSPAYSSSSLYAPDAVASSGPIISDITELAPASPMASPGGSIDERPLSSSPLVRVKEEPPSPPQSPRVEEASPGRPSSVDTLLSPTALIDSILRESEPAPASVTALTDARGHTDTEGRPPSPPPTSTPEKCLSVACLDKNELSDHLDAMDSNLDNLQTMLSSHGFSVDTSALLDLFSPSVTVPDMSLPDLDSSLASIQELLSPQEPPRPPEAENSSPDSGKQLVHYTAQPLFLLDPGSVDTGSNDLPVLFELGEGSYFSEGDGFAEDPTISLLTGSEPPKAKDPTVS
# CRX, sequence (O43186 whole entry): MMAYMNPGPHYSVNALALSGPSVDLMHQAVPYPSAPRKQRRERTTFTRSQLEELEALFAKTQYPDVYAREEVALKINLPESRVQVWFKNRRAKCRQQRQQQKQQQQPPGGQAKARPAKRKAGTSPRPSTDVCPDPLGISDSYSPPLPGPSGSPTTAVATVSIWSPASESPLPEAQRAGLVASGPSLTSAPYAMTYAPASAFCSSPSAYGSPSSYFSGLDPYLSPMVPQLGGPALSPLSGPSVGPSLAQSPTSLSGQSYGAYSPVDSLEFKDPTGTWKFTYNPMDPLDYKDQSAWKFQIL
sequence,measurement,setting,value
GCTCCG,binding signal,FLI1,"1.37 fold enrichment (6-mer frequency, TF over GST control)"
same,binding signal,ELK1,"1.4 fold enrichment (6-mer frequency, TF over GST control)"
same,binding signal,GABPA,"1.35 fold enrichment (6-mer frequency, TF over GST control)"
same,binding signal,ERG,"1.36 fold enrichment (6-mer frequency, TF over GST control)"
same,binding signal,ELF1,"1.32 fold enrichment (6-mer frequency, TF over GST control)"
same,binding signal,EHF,"1.45 fold enrichment (6-mer frequency, TF over GST control)"
same,binding signal,SPI1,"1.25 fold enrichment (6-mer frequency, TF over GST control)"
same,binding signal,SPIB,"1.19 fold enrichment (6-mer frequency, TF over GST control)"
same,binding signal,ELK3,"1.44 fold enrichment (6-mer frequency, TF over GST control)"
same,binding signal,FEV,"1.42 fold enrichment (6-mer frequency, TF over GST control)"
same,binding signal,ETV5,"1.33 fold enrichment (6-mer frequency, TF over GST control)"
same,binding signal,HSF1,"1.2 fold enrichment (6-mer frequency, TF over GST control)"
same,binding signal,SPIC,"1.54 fold enrichment (6-mer frequency, TF over GST control)"
same,binding signal,ELF4,"1.39 fold enrichment (6-mer frequency, TF over GST control)"
same,binding signal,ELK4,"1.33 fold enrichment (6-mer frequency, TF over GST control)"
same,binding signal,ETV2,"1.32 fold enrichment (6-mer frequency, TF over GST control)"
same,binding signal,ELF3,"1.32 fold enrichment (6-mer frequency, TF over GST control)"
same,binding signal,CRX,"1.07 fold enrichment (6-mer frequency, TF over GST control)"
same,binding signal,ETV1,"1.27 fold enrichment (6-mer frequency, TF over GST control)"
